Data on 19 compounds can be found in PubChem BioAssay.

SMILES strings stand for the structures. “And” between values parts separate entries of the source, which are not always exact repeats. Identical values can stand only once. A number with no mark means an inactive call. For some assays here: Potency and affinity values are given separately. The source made the active and inactive calls. Unless noted, how the calls were made is not given here.

A short description of assay [1]: antimalarial activity against Dd2 strain (AID 2302;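 active means growth inhibition above 50% at the single 2 µM test dose, taken to imply half-maximal potency below 2 µM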;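 further: 0% = DMSO untreated growth and 100% = chloroquine plus artemisinin killed control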). The settings on record: P. falciparum Dd2 in RBCs, LDH growth readout, 72 h; at 2 µM; hits give high values.
Assay [2] in a line: human hepatoma cell viability loss – ATP luminescence, cytotoxicity control for P. falciparum antimalarial project, primary screen (AID 2303;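 active means inhibition above 50%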;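 further: 0% = DMSO wells and 100% = digitonin-killed cells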). The conditions noted are these: HepG2 viability, 24-48 h, at 10 µM, hits give high values.
Assay [3] addresses L-lactate dehydrogenase (Plasmodium falciparum (isolate CDC / Honduras)) (UniProt Q27743). Put plainly: PfLDH activity inhibition – cell lysate, 3D7 strain, counter-screen for P. falciparum growth inhibition project (AID 2304).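 Further: 0% = vehicle and 100% = reference inhibitor.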 The settings on record: P. falciparum 3D7 crude extract, LDH APAD/NBT absorbance; at 2 µM; hits give high values. (Counterscreens check selectivity or assay interference.)

Assay [4] in a line: inhibition of 3D7 malaria parasite growth – strain 3D7 (AID 2306).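 Further: 0% = DMSO wells and 100% = chloroquine plus artemisinin control wells.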 The settings on record: P. falciparum 3D7 erythrocytic growth, LDH absorbance, 72 h; at 2 µM; hits give high values.
Assay [5] has as its target Calcium-dependent protein kinase 1 (Plasmodium falciparum (isolate 3D7)) (UniProt P62344). Kind of assay: PfCDPK1 kinase inhibitors, biochemical, TCAMS library (AID 1159585; cut-off not given, nearly all actives have IC50 up to about 0.98 µM;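 further: inhibitors leave more ATP so luminescence rises with inhibition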). The conditions noted are these: recombinant PfCDPK1, Kinase-Glo ATP depletion luminescence. (In Kinase-Glo more light means more ATP remaining.)
Assay [6] addresses Plasmodium falciparum protein kinase 6 (PK6, PF3D7_1337100) (UniProt Q8IDW1). Put plainly: PfPK6 kinase inhibitors, biochemical, TCAMS library (AID 1159586). The conditions noted are these: recombinant PfPK6, Kinase-Glo ATP depletion luminescence.
Assay [7] deals with Protein kinase 7 (PK7), Plasmodium falciparum 3D7 (PF3D7_0213400) (UniProt Q7YTF7). Kind of assay: inhibition of Plasmodium PK7 catalytic activity – biochemical, TCAMS antimalarial set, Kinase-Glo luminescence (AID 1159587). The settings on record: recombinant PfPK7, Kinase-Glo ATP depletion luminescence.
The target in assay [8] is Calcium-dependent protein kinase 4 (Plasmodium falciparum (isolate 3D7)) (UniProt Q8IBS5). Put plainly: PfCDPK4 kinase inhibitors, biochemical, TCAMS library (AID 1159588; cut-off not given, nearly all actives have IC50 up to about 0.91 µM). The conditions noted are these: recombinant PfCDPK4, Kinase-Glo ATP depletion luminescence.
Chain of Calcium-dependent protein kinase 4 (Plasmodium falciparum (isolate 3D7)) (Q8IBS5 whole entry, looked up): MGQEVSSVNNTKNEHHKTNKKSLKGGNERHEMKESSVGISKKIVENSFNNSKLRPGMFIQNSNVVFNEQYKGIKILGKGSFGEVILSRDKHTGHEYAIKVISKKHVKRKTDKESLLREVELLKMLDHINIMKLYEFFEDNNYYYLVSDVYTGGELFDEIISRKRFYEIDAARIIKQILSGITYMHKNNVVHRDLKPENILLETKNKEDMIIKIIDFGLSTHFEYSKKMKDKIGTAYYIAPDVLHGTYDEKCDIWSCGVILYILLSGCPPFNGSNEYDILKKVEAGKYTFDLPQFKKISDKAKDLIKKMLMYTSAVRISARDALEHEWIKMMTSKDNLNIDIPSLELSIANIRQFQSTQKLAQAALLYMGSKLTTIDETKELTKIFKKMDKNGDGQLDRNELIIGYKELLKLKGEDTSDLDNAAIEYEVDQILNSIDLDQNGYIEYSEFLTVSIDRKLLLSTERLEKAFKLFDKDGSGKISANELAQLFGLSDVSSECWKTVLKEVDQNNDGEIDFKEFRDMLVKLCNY

Chain of Plasmodium falciparum protein kinase 6 (PK6, PF3D7_1337100) (Q8IDW1 1-305): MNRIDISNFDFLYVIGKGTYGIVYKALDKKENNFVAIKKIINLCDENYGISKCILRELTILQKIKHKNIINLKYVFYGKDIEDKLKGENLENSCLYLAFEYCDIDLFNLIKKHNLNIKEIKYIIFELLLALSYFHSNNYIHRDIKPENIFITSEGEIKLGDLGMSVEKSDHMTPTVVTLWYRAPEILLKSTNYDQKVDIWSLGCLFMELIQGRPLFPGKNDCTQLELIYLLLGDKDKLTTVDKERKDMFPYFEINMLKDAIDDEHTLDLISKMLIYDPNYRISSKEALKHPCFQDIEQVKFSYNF
Chain of L-lactate dehydrogenase (Plasmodium falciparum (isolate CDC / Honduras)) (Q27743 whole entry, looked up): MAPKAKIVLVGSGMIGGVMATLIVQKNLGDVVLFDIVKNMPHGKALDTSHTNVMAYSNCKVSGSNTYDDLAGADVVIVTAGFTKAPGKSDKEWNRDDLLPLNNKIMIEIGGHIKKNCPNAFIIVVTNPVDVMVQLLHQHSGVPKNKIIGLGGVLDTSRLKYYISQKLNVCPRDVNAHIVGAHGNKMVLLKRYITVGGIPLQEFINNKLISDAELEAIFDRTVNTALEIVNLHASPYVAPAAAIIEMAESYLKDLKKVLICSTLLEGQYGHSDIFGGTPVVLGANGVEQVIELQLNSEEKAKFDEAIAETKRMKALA
Chain of Protein kinase 7 (PK7), Plasmodium falciparum 3D7 (PF3D7_0213400) (Q7YTF7 1-343): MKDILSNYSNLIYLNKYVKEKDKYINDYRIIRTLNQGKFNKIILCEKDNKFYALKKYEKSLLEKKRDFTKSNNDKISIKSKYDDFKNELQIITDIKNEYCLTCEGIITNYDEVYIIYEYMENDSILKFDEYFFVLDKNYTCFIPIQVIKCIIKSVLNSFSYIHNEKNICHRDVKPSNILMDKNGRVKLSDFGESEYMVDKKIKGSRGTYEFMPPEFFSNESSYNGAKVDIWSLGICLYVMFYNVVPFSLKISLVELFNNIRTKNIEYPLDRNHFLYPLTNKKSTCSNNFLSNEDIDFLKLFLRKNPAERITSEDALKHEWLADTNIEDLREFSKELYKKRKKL
Chain of Calcium-dependent protein kinase 1 (Plasmodium falciparum (isolate 3D7)) (P62344 whole entry, looked up): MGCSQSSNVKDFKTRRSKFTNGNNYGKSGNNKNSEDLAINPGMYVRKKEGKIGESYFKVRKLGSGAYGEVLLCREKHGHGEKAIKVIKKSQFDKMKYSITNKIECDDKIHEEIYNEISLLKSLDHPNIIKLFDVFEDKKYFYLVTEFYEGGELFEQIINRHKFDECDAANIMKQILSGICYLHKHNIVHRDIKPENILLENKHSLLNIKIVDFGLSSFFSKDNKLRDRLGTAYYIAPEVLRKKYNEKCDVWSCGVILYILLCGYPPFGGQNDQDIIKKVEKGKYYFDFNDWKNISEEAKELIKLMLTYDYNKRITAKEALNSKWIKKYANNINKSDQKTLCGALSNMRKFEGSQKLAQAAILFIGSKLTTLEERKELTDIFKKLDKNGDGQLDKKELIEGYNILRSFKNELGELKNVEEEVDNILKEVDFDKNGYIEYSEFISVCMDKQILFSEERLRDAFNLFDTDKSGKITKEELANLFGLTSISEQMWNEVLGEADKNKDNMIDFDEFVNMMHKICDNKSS

With `COC(=O)CN(C(=O)/C=C/c1ccc(Cl)c(Cl)c1)C1CCC(CN2CCC(c3c[nH]c4ccccc34)CC2)CC1` (configuration not stated), the growth inhibition in assay [1] was 69% (active); in assay [4] it was 100% (active). Also, the inhibition (as a rule, the relative decrease from the control value, in per cent) in assay [2] was 31%; in assay [3] it was -1%. In addition, the outcome in assay [5], in assay [6], in assay [7] and in assay [8] was inactive.

Take `CCOC(=O)c1c(CN2CCN(C)CC2)n(Cc2ccccc2)c2cc(Br)c(O)cc12`: the growth inhibition in assay [1] is 46%; in assay [4], 100% (active). For the same compound, the inhibition in assay [2] was 11%; in assay [3], -5%. Also, the outcome in assay [5], in assay [6], in assay [7] and in assay [8] was inactive.

Regarding `C=C[C@H]1CN2CC[C@@H]1C[C@H]2[C@H](O)c1cc(-c2ccc(F)cc2)nc2ccc(OC)cc12`, the growth inhibition in assay [1] is 98% (active); in assay [4], 99% (active). For the same compound, the inhibition in assay [2] was 5%; in assay [3] it was -1%. Besides, the outcome in assay [5], in assay [6], in assay [7] and in assay [8] was inactive.

As for `O=C(CC1CCCC1)N(CC1CCN(Cc2ccc(C(F)(F)F)cc2)CC1)c1ccc(N2CCOCC2)c(F)c1`, the figures for the growth inhibition in assay [1] and in assay [4] were 97% (active) and 92% (active), respectively. In addition, the results for the inhibition in assay [2] and in assay [3] were 10% and -1%, respectively. Moreover, the outcome in assay [5], in assay [6], in assay [7] and in assay [8] was inactive.

Consider `O=C(/C=C/c1ccc(Cl)cc1)NC1CCC(CN2CCC(c3c[nH]c4ccccc34)CC2)CC1` (configuration not stated), for which the growth inhibition in assay [1] is 67% (active) and 90% (active); in assay [4], 99% (active) and 100% (active). Also, the inhibition was 39% and 40% in assay [2]; -6% and 4% in assay [3]. The result in assay [5], in assay [6], in assay [7] and in assay [8] was inactive.

Take `Cc1ccc(CC(C)NCC(O)c2cccc(C#N)c2)cc1` (configuration not stated): the results for the growth inhibition in assay [1] and in assay [4] were 86% (active) and 94% (active), respectively. Besides, the inhibition is 2% in assay [2] and -2% in assay [3]. In addition, the outcome in assay [5], in assay [6], in assay [7] and in assay [8] was inactive.

As to `CC(C)NC(=O)Cn1cc(C2CCN(CC3CCN(C(=O)/C=C/c4ccc(Cl)c(Cl)c4)CC3)CC2)c2ccccc21`, the growth inhibition was 55% (active) in assay [1] and 97% (active) in assay [4]. Moreover, the inhibition is 31% in assay [2] and -2% in assay [3]. In addition, the outcome in assay [5], in assay [6], in assay [7] and in assay [8] was inactive.

Consider `c1ccc(C(OCCC2CCN(Cc3cccnc3)CC2)c2ccccc2)cc1`, for which the growth inhibition in assay [1] was 98% (active); in assay [4], 99% (active). The results for the inhibition in assay [2] and in assay [3] were 12% and 5%, respectively. In addition, the result in assay [5], in assay [6], in assay [7] and in assay [8] was inactive.

For `CN1CCC(O)(c2ccc(Br)cc2)C(C(O)c2ccc(Br)cc2)C1` (configuration not stated), the growth inhibition is 99% (active) in assay [1] and 98% (active) in assay [4]. Moreover, the results for the inhibition in assay [2] and in assay [3] were 28% and -5%, respectively. Also, the result in assay [5], in assay [6], in assay [7] and in assay [8] was inactive.

For `OC(CNC12CC3CC(CC(C3)C1)C2)c1cccc(C(F)(F)F)c1` (configuration not stated), the growth inhibition in assay [1] was 98% (active); in assay [4], 97% (active). Further, the inhibition in assay [2] was 16%; in assay [3], -3%. Further, the outcome in assay [5], in assay [6], in assay [7] and in assay [8] was inactive.

For `COc1ccc(C(=O)[C@H]2C[C@@H]2CN2CC=C(c3c(C)[nH]c4ccccc34)CC2)cc1`, the growth inhibition was 94% (active) in assay [1] and 96% (active) in assay [4]. The inhibition in assay [2] was 16%; in assay [3] it was -6%. Moreover, the result in assay [5], in assay [6], in assay [7] and in assay [8] was inactive.

`CC(Cc1ccc(OCCOc2ccccc2)cc1)NCC(O)c1cccc(Cl)c1` (configuration not stated): the growth inhibition in assay [1] and in assay [4] was 99% (active) throughout. Besides, the inhibition in assay [2] was 12%; in assay [3], 1%. Moreover, the result in assay [5], in assay [6], in assay [7] and in assay [8] was inactive.

`COc1cccc(C(=O)[C@H]2C[C@@H]2CN2CC=C(c3c[nH]c4cccc(Br)c34)CC2)c1`: the growth inhibition was 85% (active) in assay [1] and 96% (active) in assay [4]. The inhibition in assay [2] was 22%; in assay [3], -3%. Besides, the outcome in assay [5], in assay [6], in assay [7] and in assay [8] was inactive.

On to `CN(CC(=O)N1CCN(S(=O)(=O)c2cccc(Cl)c2)CC1CN1CCCC1)c1ccc(Cl)c(Cl)c1` (configuration not stated), for which the growth inhibition is 32% in assay [1] and 89% (active) in assay [4]. The values for the inhibition in assay [2] and in assay [3] were 32% and -1%, respectively. Also, the result in assay [5], in assay [6], in assay [7] and in assay [8] was inactive.

Take `CCOc1ccc(Br)cc1/C=C/C(=O)Nc1ccc2c(c1)[C@@H]1CC[C@H]2N1C`: the growth inhibition in assay [1] was 26%; in assay [4], 89% (active). The values for the inhibition in assay [2] and in assay [3] were 60% (active) and -2%, respectively. Further, the outcome in assay [5], in assay [6], in assay [7] and in assay [8] was inactive.

`CNC(=O)c1ccc2[nH]cc(C3CCN(CC4CCC(NC(=O)/C=C/c5ccccc5Cl)CC4)CC3)c2c1` (configuration not stated): the growth inhibition in assay [1] was 19%; in assay [4] it was 100% (active). Moreover, the inhibition was 12% in assay [2] and 3% in assay [3]. Besides, the result in assay [5], in assay [6], in assay [7] and in assay [8] was inactive.

For `CC(Cc1ccc(OCc2ccccc2)c(Cl)c1)NCC(O)c1cccc(C(F)(F)F)c1` (configuration not stated), the growth inhibition in assay [1] was 95% (active); in assay [4], 97% (active). The inhibition in assay [2] is -2%; in assay [3] it was -4%. Moreover, the outcome in assay [5], in assay [6], in assay [7] and in assay [8] was inactive.

Take `CS(=O)(=O)Nc1ccc2[nH]cc(C3C[C@H]4CC[C@@H](C3)N4CC3CCC(NC(=O)/C=C/c4ccc(Cl)c(Cl)c4)CC3)c2c1` (some centres not stated): the values for the growth inhibition in assay [1] and in assay [4] were 50% (active) and 101% (active), respectively. Also, the values for the inhibition in assay [2] and in assay [3] were 3% and 7%, respectively. Moreover, the outcome in assay [5], in assay [6], in assay [7] and in assay [8] was inactive.

For the compound `COCCNCc1ccc(-c2ccc(CN(C(=O)Nc3ccccc3)C3CCN(Cc4ccccc4)CC3)cc2)cc1`, the growth inhibition was 39% in assay [1] and 98% (active) in assay [4]. Moreover, the results for the inhibition in assay [2] and in assay [3] were 16% and -5%, respectively. The outcome in assay [5], in assay [6], in assay [7] and in assay [8] was inactive.
